Test results from PubChem BioAssay (NCI).
This is part of a sample that, as a whole, favours compounds with a hit. Of some 83,000 tested, about 20% had one in any assay.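 Testing used 96-well plates and a 48-hour single-concentration exposure. Example: -40 means 40% of the starting cells died.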 A number with no mark means an inactive call. Calls of active or inactive are those of the source. How the source made its calls: active means growth percent below 10; inactive means the rest.

What follows are molecules tested on SW-620 colon (assay: NCI-60 one-dose screen, 48 h (100 = growth as untreated, 0 = no growth, -100 = all killed)). Conditions: 10 µM unless noted.
In the case of `NC1[C@H]2CN(c3cnc(C(=O)Nc4cc(F)cc5cccnc45)cn3)C[C@@H]12` (stereo partly drawn), the growth is reported as 47.6%. `COc1ccc(C2c3[nH]c4ccc(Cl)cc4c3CCN2c2oc(CO)nc2C#N)cc1` (stereo not drawn) was tested, and the growth was 32.9%. Work on `COc1ccc2[nH]cc(-c3nn4cc(-c5ccncc5)nc4s3)c2c1` yielded a growth of 66.3%. `CC1=C(C)C(=O)C(Nc2ccc(C)cc2)=C(Br)C1=O` gave a growth of 103%. `CCOC(=O)c1c(NC(=O)c2cccc(C(F)(F)F)c2)sc2c1CCC(=O)C2` showed a growth of 13.8%. `CCOC(=O)c1c(NC(=O)c2ccc(C(F)(F)F)cc2)sc2c(CN3CCN(C)CC3)c(O)ccc12` was tested, and the growth was -71.2% (active). In the case of `CC(Nc1c(C#N)cnc2ccc(-c3cncc(-c4n[nH]c(=O)o4)c3)cc12)c1ccccc1` (stereo not drawn), the growth is reported as 18.7%. `Cc1ccc(-c2cc3nc(C(Cl)Cl)nc(-c4ccc(S(=O)(=O)N(C)C)cc4)n3n2)cc1` showed a growth of 83.1%. In the case of `CN(C)S(=O)(=O)c1ccc(-c2nc(C(Cl)Cl)nc3cc(-c4ccccc4)nn23)cc1`, the growth is reported as 49.6%. `COc1ccc(/C=N/N=C(/c2ccccc2)c2ccc3nc(-c4ccc(Cl)cc4)[nH]c3c2)cc1` was tested, and the growth was 88.3%. With `CCN(CC)S(=O)(=O)c1ccc(-c2nc(C(Cl)Cl)nc3cc(C)nn23)cc1` the growth was 6.12% (active). `COc1ccc(-c2nc(C#N)c(N3CCC(S(=O)(=O)N4CCOCC4)CC3)o2)cc1` showed a growth of 95.7%. Molecule `COc1ccc(OC)c(CCn2cncc2-c2c[nH]c3ccc(Cl)cc23)c1` has a growth of 43.4%.
